Records with an inconclusive call do not appear. Entries that show only a call come without a potency. The source made the active and inactive calls. The call rests on the fitted dose curve; in most records, active means well fitted inhibition curve with a large enough effect; inconclusive means small, poorly fitted or top-dose-only effect; inactive means flat fitted curve, though single readings scatter. Peptide text beside a SMILES is read from it.
system: CP256; assay: qHTS profiling for inhibitors of Plasmodium falciparum proliferation (AID 504749); further: nearly all actives have a fitted effect of over 60% in size; details: P. falciparum in erythrocytes, SYBR Green DNA, 72 h; series mostly up to 12.8 µM
Procedure, shortened: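 Readout was DNA-dye fluorescence from lysed cultures, ex 485/em 535 nm. Parasitized red cells had grown 72 h with compound; data scaled between 0.29 uM artemisinin and DMSO wells and corrected using vehicle-only plates.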
Potency means the concentration at half of the fitted maximal effect.

With `CN(C)CCCOC1C(C(O)CO)OC2OC(C)(C)O[C@@H]21` (stereo partly drawn) as the molecule, how does the Potency read?
The Potency was “inactive”.

With `CCC(C)C(=O)OC1CCC=C2C=CC(C)C(CCC3CC(O)CC(=O)O3)[C@@H]21` (stereo partly drawn) as the molecule, how does the Potency read?
Its Potency is “inactive”.

`CC(=O)OC1CCC2C3CCc4cc(O)ccc4C3CCC12C` (stereo not drawn) was tested. Which Potency did it give?
The Potency was “inactive”.

`CC[C@@]12CCCN3CCc4c(n(c5ccccc45)[C@](O)(C(=O)OC)C1)C32` (stereo partly drawn) was tested. Which Potency did it give?
Its Potency is “inactive”.

How did the Potency turn out when `NC(C(=O)O)[C@@H]1CC(Cl)=NO1` (stereo partly drawn) was run?
Its Potency is 2.82 µM (active).

For `CN1CC(=O)N=C1N`, which Potency is on record?
The Potency was “inactive”.

For `OCC1OC([S-])[C@H](O)C(O)C1O.[Au+]` (stereo partly drawn), which Potency is on record?
Its Potency is “inactive”.

With `CC(C)C1CCC(C(=O)NC(Cc2ccccc2)C(=O)O)CC1` (stereo not drawn) as the molecule, how does the Potency read?
The Potency was “inactive”.

For `CCC(CCC(C)C1CCC2C3CC=C4CC(O)CC[C@@]4(C)C3CC[C@@]12C)C(C)C` (stereo partly drawn), which Potency is on record?
Its Potency is “inactive”.

With `C[C@]12CCC(=O)C=C1CCC1C2C(=O)C[C@]2(C)C1CC[C@]2(O)C(=O)CO` (stereo partly drawn) as the molecule, how does the Potency read?
Its Potency is “inactive”.

With `OCC1O[C@H](OC2C(CO)O[C@@](O)(CO)C2O)C(O)C(O)C1O` (stereo partly drawn) as the molecule, how does the Potency read?
The Potency was “inactive”.

With `CC1(C)OC2CO[C@]3(COS(N)(=O)=O)OC(C)(C)OC3C2O1` (stereo partly drawn) as the molecule, how does the Potency read?
Its Potency is “inactive”.

`CC1(C)OC2CC(=O)OC[C@@]23C1CC(=O)[C@]1(C)C3CC[C@@]2(C)C(c3ccoc3)OC(=O)C3O[C@@]321` (stereo partly drawn) was tested. Which Potency did it give?
Its Potency is “inactive”.

For `CCOC(=O)C1=CC(OC(CC)CC)C(NC(C)=O)C(N)C1` (stereo not drawn), which Potency is on record?
Its Potency is “inactive”.

How did the Potency turn out when `COC(=O)C(Cc1ccccc1)NC(=O)C(N)CC(=O)O` (stereo not drawn) (H-Asp-Phe-OMe; configuration not given here) was run?
Its Potency is “inactive”.

`C[C@]12C=CC(=O)C=C1CCC1C2C(O)C[C@]2(C)C1CC[C@]2(O)C(=O)CO` (stereo partly drawn) was tested. Which Potency did it give?
Its Potency is “inactive”.

With `CC1(C)S[C@H]2C(NC(=O)[C@@H](N)c3ccc(O)cc3)C(=O)N2[C@@H]1C(=O)O` (stereo partly drawn) as the molecule, how does the Potency read?
The Potency was “inactive”.

For `CC(C)=CCC[C@](C)(O)C1CC=C(C)CC1` (stereo partly drawn), which Potency is on record?
The Potency was “inactive”.

`CO[C@]12C(COC(N)=O)C3=C(C(=O)C(C)=C(N)C3=O)N1CC1NC12` (stereo partly drawn) was tested. Which Potency did it give?
Its Potency is 5.01 µM (active).

With `C[C@]1(c2ccccc2)OC(C(=O)O)=CC1=O` as the molecule, how does the Potency read?
The Potency was “inactive”.

With `CC(=O)N[C@H](CC(C)C)C(=O)O` as the molecule, how does the Potency read?
Its Potency is “inactive”.

Which Potency does the source give for `COc1ccc2cc(C(C)CO)ccc2c1` (stereo not drawn) here?
Its Potency is “inactive”.

For `COC1C=CO[C@@]2(C)Oc3c(C)c(O)c4c(O)c(c(C=NN5CCN(C)CC5)c(O)c4c3C2=O)NC(=O)/C(C)=C\C=CC(C)C(O)[C@@H](C)C(O)C(C)[C@H](OC(C)=O)C1C` (stereo partly drawn), which Potency is on record?
The Potency was 3.55 µM (active).

`CC1CCC(C(C)C)C(=O)C1` (stereo not drawn) was tested. Which Potency did it give?
The Potency was “inactive”.

How did the Potency turn out when `CNC1CC(N)[C@H](O)[C@@H](O[C@@H]2OC(CO)C3OC4(OC(C(N)CO)C(O)C(O)C4O)O[C@@H]3[C@H]2O)C1O` (stereo partly drawn) was run?
Its Potency is “inactive”.

How did the Potency turn out when `CCCC(=O)O[C@]1(C(=O)CO)CCC2[C@@H]3CCC4=CC(=O)CC[C@]4(C)C3C(O)C[C@]21C` (stereo partly drawn) was run?
Its Potency is “inactive”.

How did the Potency turn out when `CC(=O)[C@]1(O)CCC2C3C=C(Cl)C4=CC(=O)C5CC5[C@@]4(C)C3CC[C@]21C` (stereo partly drawn) was run?
The Potency was “inactive”.

Which Potency does the source give for `CC(=O)N[C@@H]1C(O)OC(CO)C(O)C1O` (stereo partly drawn) here?
Its Potency is “inactive”.

How did the Potency turn out when `C/C1=C2N=C(/C=C3N=C(/C(C)=C4\[N-]C(C)(C5N=C1C(C)(CCC(=O)NCC(C)OP(=O)([O-])O[C@H]1C(O)C(n6cnc7cc(C)c(C)cc76)O[C@@H]1CO)C5CC(N)=O)C(C)(CC(N)=O)C4CCC(N)=O)C(C)(CC(N)=O)C\3CCC(N)=O)C(C)(C)C/2CCC(N)=O.[CH2-]C1OC(n2cnc3c(N)ncnc32)C(O)C1O.[Co]` (stereo partly drawn) was run?
Its Potency is “inactive”.

With `O=C1OC(CO)C(O)C(O)C1O` (stereo not drawn) as the molecule, how does the Potency read?
The Potency was “inactive”.

Which Potency does the source give for `CNC1C(OC2C(O[C@@H]3C(O)C(O)[C@@H](N=C(N)N)C(O)C3N=C(N)N)OC(C)[C@@]2(O)CO)OC(CO)C(O)C1O` (stereo partly drawn) here?
Its Potency is “inactive”.

`COc1cc(C2c3cc4c(cc3C(O[C@@H]3OC5COC(c6cccs6)OC5C(O)C3O)C3COC(=O)C23)OCO4)cc(OC)c1O` (stereo partly drawn) was tested. Which Potency did it give?
The Potency was 3.16 µM (active).

For `Nc1nc2ncc(CNc3ccc(C(=O)NC(CCC(=O)O)C(=O)O)cc3)nc2c(=O)[nH]1` (stereo not drawn), which Potency is on record?
Its Potency is “inactive”.

Source: PubChem BioAssay (NCATS)
